# High-throughput results from PubChem BioAssay.
# ELG1 genotoxic – qHTS screen for small molecules that induce genotoxicity in human embryonic kidney (HEK293T) cells expressing luciferase-tagged ELG1. HEK293T ELG1-luciferase reporter, luminescence, 16 h. Potency, µM (top dose mostly 46 µM), without a hit: at the top dose activity change, positive = activation, actives largely listed as activators. actives 1.3% (n = 330,000); also: % of control where 0% means no effect; nearly all actives have a fitted effect of over 60% in size
#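 DMSO vehicle served as control against compound-treated ELG1-luciferase HEK293T cells; exposure lasted 16 hr at 37 °C and 5% CO2, followed by ONE-Glo luminescence detection after 30 min.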
# ELG1 DNA repair – qHTS screen for small molecules that inhibit ELG1-dependent DNA repair in human embryonic kidney (HEK293T) cells expressing luciferase-tagged ELG1; HEK293T ELG1-luciferase reporter, luminescence, 16 h; DNA damage induced by 5-fluorouridine; Potency, µM (titrated, usually from 46.1 µM), inactives show at the highest dose activity change, negative = inhibition, usual class: inhibitors; actives 2.3% (n = 330,000); AID 504467, 2011; also: % is scaled to controls: 0 for no effect and ±100 for the full control effect; nearly all actives have a fitted effect of over 55% in size
#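 Quantitative HTS, concentration-response format. 2,000 cells/well co-treated with 5-fluorouridine and compound, 16 hr in 5% CO2 at 37 °C; ONE-Glo luminescence read after 30 min.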
# NPC1 prom act – qHTS Assay for NPC1 Promoter Activators; Potency, µM (series often up to 9.22 µM), for inactives: top-dose activation, actives largely listed as activators; Huh7 NPC1 promoter luciferase reporter, 24 h; AID 485313, 2010; actives 2.4% (n = 320,000); also: % of control where 0% means no effect; nearly all actives have a fitted effect of over 60% in size
#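 Huh7 cells stably carrying NPC1 promoter–luciferase, plated in Opti-MEM with 10% FBS for 2 h, were exposed to compound in DMSO for 24 h at 37 °C; luciferase reagent was added for 10 min and luminescence read.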
# SMN2 splice enh – qHTS Assay for Enhancers of SMN2 Splice Variant Expression; HEK293 SMN2-luciferase splicing reporter, luminescence, 30-36 h; Potency, µM (doses to about 46.1 µM), inactives show at the top dose activity change, positive = activation, actives largely listed as activators; actives 2.8% (n = 210,000); also: % of control where 0% means no effect; nearly all actives have a fitted effect of over 55% in size
#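 qHTS luciferase splicing reporter: luminescence rises when SMN2 exon 7 is included in transfected HEK293 cells. Compound exposure lasted 30-36 h at 37C, with 4.5 mM final sodium butyrate as control, followed by a ONE-Glo read.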
# FLuc modulator – qHTS profiling assay for firefly luciferase inhibitor/activator using purifed enzyme and Km concentrations of substrates (counterscreen for miR-21 project). Luciferin 4-monooxygenase (Photinus pyralis), P08659. purified FLuc, Km substrates, luminescence inhibition. Potency, µM (titrated, usually from 57.5 µM), for inactives: at the top dose activity change, negative = inhibition, most hits filed as inhibitors. actives 6.9% (n = 360,000). AID 588342, 2011;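 also: plate controls were vehicle for no effect and reference inhibitor for full effect; nearly all actives have a fitted effect of over 55% in size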
# Target sequence (P08659 whole entry, looked up): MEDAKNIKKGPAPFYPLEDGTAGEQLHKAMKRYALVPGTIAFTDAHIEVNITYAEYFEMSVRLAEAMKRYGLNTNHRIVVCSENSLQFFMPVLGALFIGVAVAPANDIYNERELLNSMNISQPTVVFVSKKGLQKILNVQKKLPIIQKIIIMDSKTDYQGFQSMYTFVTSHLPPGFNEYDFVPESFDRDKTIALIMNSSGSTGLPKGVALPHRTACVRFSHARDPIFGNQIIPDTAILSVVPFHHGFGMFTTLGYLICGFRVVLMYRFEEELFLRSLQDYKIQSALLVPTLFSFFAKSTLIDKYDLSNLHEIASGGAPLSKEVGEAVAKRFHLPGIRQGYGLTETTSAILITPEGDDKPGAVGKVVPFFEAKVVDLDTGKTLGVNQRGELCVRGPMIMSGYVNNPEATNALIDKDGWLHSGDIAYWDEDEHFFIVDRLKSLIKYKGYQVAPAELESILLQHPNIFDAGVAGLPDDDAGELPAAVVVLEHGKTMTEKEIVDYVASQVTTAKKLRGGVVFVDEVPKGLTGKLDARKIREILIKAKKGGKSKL
#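 Purified P. pyralis luciferase (10nM final) with 10uM D-luciferin and 10uM ATP (Km levels) in 50mM Tris acetate pH 7.5, 10mM Mg acetate, 0.01% Tween-20, 0.05% BSA; qHTS 6-point titration, ~60 µM downward; luminescence read.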
# Rab9 promoter act – qHTS Assay for Rab9 Promoter Activators; Potency, µM (series often up to 9.22 µM), inactives show top-dose activation, negative = inhibition, most hits filed as activators; Huh7 Rab9 promoter-luciferase reporter, luminescence, 24 h; actives 2.8% (n = 320,000); also: % of control where 0% means no effect; nearly all actives have a fitted effect of over 60% in size
#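 Quantitative HTS format; Huh7 Rab9-luciferase reporter cells (1500/well) receive compound 2 h post-plating, incubate 24 h at 37 °C, then get luciferase reagent for 10 min before luminescence reading.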
# * marks the source's active call; other numbers are inactive results; ? = inconclusive; nt = not tested or not shown; [ ] = another dose, or the depositor's remark. Only some compounds are listed: those with a hit (about 9.3% of all), similar ones and a draw of the others. Calls follow the shape of the dose curve; as a rule, active = well fitted curve in the direction sought with a large enough effect; inconclusive = small, poorly fitted or top-dose-only effect, or another doubt; inactive = no such curve, though single readings can be large; an effect the other way counts as inactive or inconclusive. Potency is read from the fitted curve at half-maximal effect.
SMILES,ELG1 genotoxic,ELG1 DNA repair,NPC1 prom act,SMN2 splice enh,FLuc modulator,Rab9 promoter act
Fc1cccc(F)c1CSc1nc2ccccc2[nH]1,?,?,1.4µM*,10µM*,?,1µM*
COc1ccc(N2CC(O)(c3ccc(OC(F)F)cc3)[N+]3=C2CCCC3)cc1 (centres undefined),-3%,5%,-5%,-7%,0%,-1%
CCOCC(=O)N1CCc2ccccc21,-6%,18%,-3%,25%,1%,3%
COc1ccc(C2=NOC(Cn3nc(-c4ccccc4)cc3C(=O)O)C2)cc1 (centres undefined),7%,?,0%,nt,4.8µM*,-5%
O=C(N/N=C\c1cccc(O)c1)c1ccncc1,nt,nt,nt,-3%[9.22 µM],nt,nt
CNc1ccc(/C=C2\COc3ccccc3C2=O)cc1[N+](=O)[O-],4%,0%,25%,10%,1.9µM*,?
O=C(N/N=C/c1ccccn1)c1ccccc1,?,?,?,11µM*,11µM*,3.5µM*
Cc1ccccc1-c1cc(-c2ccccc2O)n[nH]1,?,?,28%,25µM*,?,3.2µM*
CCOc1ccc(C(=O)Nc2ccc3c(c2)OCCO3)cc1OC,18µM*,?,?,13µM*,2.7µM*,?
CCOc1ccccc1N1CN(CC)CNC1=S,-2%,20%,-2%,-10%,-1%,-2%
CC(=O)Nc1ccc(S(=O)(=O)N2CCN(c3cc(C(F)(F)F)ccn3)CC2)cc1,-4%,?,1%,nt,3%,-10%
Cc1cc2cc(CNC(=O)Nc3cccc(Cl)c3)ccc2n1C,23µM*,-15%,1%,-25%,-4%,0%
CC(C)(C)n1ncc2c(=O)n(CC(=O)c3ccc(Cl)cc3)cnc21,18%,?,2.8µM*,18µM*,7.6µM*,3.2µM*
Nc1cccc(-c2ccc(CO)o2)c1,8%,?,0%,nt,17µM*,0%
CCC(=O)Nc1ccc2c(c1)nc(CCN1CCN(c3ccccc3)CC1)n2C,0%,-3%,-2%,nt,0%,-3%
Cc1cc(C(=O)CCl)c(C)n1-c1ccon1,-3%,18%,-8%,-5%,-9%,-5%
CCOc1ccccc1C(=O)N1CCC(n2nnc3cc(C(F)(F)F)ccc32)CC1,-6%,21µM*,-2%,-34%,-1%,-3%
CN(Cc1ccccc1)C(=O)c1ccccc1N(C)S(=O)(=O)c1ccccc1,-2%,-8%,0%,nt,1%,2%
O=C(Nc1cccc(S(=O)(=O)N2CCCCC2)c1)c1cccs1,-8%,0%,-7%,nt,-1%,7%
Cc1ccc(Nc2nc(CSc3n[nH]c(N)n3)cs2)cc1,?,?,1.1µM*,nt,1.3µM*,2.2µM*
O=C1CCN(Cc2ccccc2)CCN1CCSc1ccccc1,?,?,?,nt,13µM*,4.5µM*
O=C(NNc1cccc(Cl)n1)Nc1ccccc1F,5%,17%,0%,8%,-4%,-4%
CN(c1ccc(OCC(=O)OCC(=O)Nc2c(F)c(F)c(F)c(F)c2F)cc1)S(=O)(=O)c1ccc(F)cc1,0%,6%,-1%,6%,5%,2%
CC(C)C(=O)Nc1cccc(-c2cn3ccsc3n2)c1,?,23%,13%,23%,15µM*,29%
COc1ccc(-c2cnnc(N/N=C/c3ccc(O)cc3)n2)cc1,?,?,0%,27%,1.7µM*,18%
SMILES,ELG1 genotoxic,ELG1 DNA repair,NPC1 prom act,SMN2 splice enh,FLuc modulator,Rab9 promoter act
O=C(CSc1ncccn1)N1CCCc2ccccc21,29%,?,0%,0%,0%,-3%
Cc1ccc(C)c(NC(=O)c2ccc3c(=O)n4c(nc3c2)CCC4)c1,17%,?,?,nt,15µM*,?
C=CCn1c(C)cc(C(=O)COC(=O)c2ccc3c(c2)NC(=O)CS3)c1C,0%,?,5%,21%,17µM*,2%
COc1ccc(CCNC(=O)Cn2cccc2C(=O)c2ccccc2)c(OC)c1,-4%,-18%,-3%,nt,-9%,-4%
COc1ccc(NC(=O)Nc2ccc3c(c2)CCC3)cc1OC,8%,21%,9%,13%,-5%,18%
Cn1c(-n2c(CCCN3C(=O)c4ccccc4C3=O)nc3ccccc3c2=O)nc2ccccc21,-15%,?,8%,-8%,-16%,0%
COC(=O)C1CCN(C(=O)COC(=O)Cc2c[nH]c3ccccc23)CC1,-9%,0%,6%,3%,-7%,7%
CCOc1ccc(OCc2ccc(C(=O)Nc3cc(OC)c(OC)c(OC)c3)o2)cc1,nt,nt,nt,-14%,-14%,nt
O=C(O)/C=C/C(=O)NNC(=O)c1cc(-c2ccccc2)n[nH]1,0%,-11%,1%,-11%,11µM*,-2%
Cc1cc(-c2nnc(-c3cccc(C(F)(F)F)c3)o2)no1,15%,?,?,nt,17µM*,?
CN1CCCN(S(=O)(=O)c2ccc(O)c(C(=O)O)c2)CC1,-1%,6%,-2%,nt,-2%,-5%
O=C(COC(=O)c1cnccn1)Nc1c(Cl)cc(Cl)cc1Cl,0%,4%,-2%,nt,2%,-3%
COc1ccc(NC(=O)c2cc3ccccc3[nH]2)cc1,?,?,3.2µM*,nt,?,2µM*
O=C(Nc1nnc(-c2cccnc2)o1)c1cccc(Cl)c1,-8%,16µM*,-3%,-29%,?,-3%
Cc1cc(C)n(-c2nc(N(C)C)nc(N(C)C)n2)n1,-7%,-5%,0%,-11%,4%,1%
CCn1c(/C=C/c2ccccc2[N+](=O)[O-])nc2ccccc2c1=O,3%,?,-3%,-20%,?,2%
CC(=O)Nc1ccc(NC(=O)Cn2cnc3c(cnn3C(C)(C)C)c2=O)cc1,24%,?,11%,-8%,-5%,-2%
O=c1[nH]c(-c2ccccn2)cc2ccccc12,?,?,?,16µM*,17µM*,?
COc1ccc(-n2cnc(N)c2C(=O)c2cccc([N+](=O)[O-])c2)cc1,-13%,16µM*,-8%,4%,2%,-5%
CCOC(=O)c1cc(-c2ccco2)nc2c1c(C)nn2CCC#N,-11%,?,5%,-13%,0%,-2%
